The text below walks through data of PubChem BioAssay (NCI).

The structures appear in SMILES notation. Compounds without any hit were thinned out: in the full panel of roughly 83,000, 20% have a hit.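 Note: values are percent growth. 100 is the growth of untreated cells, values between 100 and 0 indicate rising inhibition; between -100 and 0 indicates cell death.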 Unmarked numbers belong to inactive results. Active and inactive are the calls of the source. How the source made its calls: active means growth percent below 10; inactive means the rest.

Some test systems named below: HCT-15 colon; HT29 colon; SNB-75 CNS; SNB-19 CNS; U251 CNS; PC-3 prostate; SK-MEL-5 melanoma; UACC-62 melanoma; LOX IMVI melanoma; SK-MEL-28 melanoma; SK-MEL-2 melanoma; EKVX NSCLC; UO-31 renal; TK-10 renal; ACHN renal; CAKI-1 renal; A498 renal; CCRF-CEM leukemia; MOLT-4 leukemia; SN12C renal.
Holding throughout (test): NCI-60 one-dose screen, 48 h (100 = growth as untreated, 0 = no growth, -100 = all killed)
Holding throughout (conditions): 10 µM unless noted

Regarding `CC1=C(C)C(=O)C(Nc2ccc3c(c2)OCO3)=C(Br)C1=O`, the growth in the assay with HCT-15 colon was 101%; with HT29 colon it was 109%; in the assay with SNB-75 CNS, 74.3%; in the assay with SNB-19 CNS, 93.8%; in the assay on U251 CNS it was 103%; in the assay with PC-3 prostate, 86%. Further, the growth in the assay with SK-MEL-5 melanoma was 90.2%; in the assay on UACC-62 melanoma, 87.4%; in the assay on LOX IMVI melanoma, 77.2%; in the assay on SK-MEL-28 melanoma it was 110%; in the assay on SK-MEL-2 melanoma, 114%; in the assay on EKVX NSCLC it was 76.3%. The growth was 88.1% with UO-31 renal; 150% in the assay with TK-10 renal; 100% in the assay on ACHN renal; 95.6% in the assay with CAKI-1 renal; 95.2% in the assay with A498 renal; 11.6% in the assay on CCRF-CEM leukemia. Also, in the assay with MOLT-4 leukemia, the growth is -10.2% (active).

For `CC(C)C(/C=C/c1[nH]ncc1-c1cc(Cl)ccc1O)N1CCOCC1` (configuration not stated), the growth in the assay on HCT-15 colon was 94.9%; with HT29 colon, 104%; in the assay with SNB-75 CNS it was 65.3%; in the assay with SNB-19 CNS it was 99.5%; in the assay on U251 CNS, 97.3%; in the assay with PC-3 prostate, 84.7%. Moreover, the growth is 95% in the assay with SK-MEL-5 melanoma; 87.1% in the assay with UACC-62 melanoma; 98.8% in the assay with LOX IMVI melanoma; 98.9% in the assay on SK-MEL-28 melanoma; 91.3% in the assay with SK-MEL-2 melanoma; 95.9% with EKVX NSCLC. Also, the growth in the assay with UO-31 renal is 70%; with TK-10 renal, 119%; in the assay on ACHN renal, 92.8%; in the assay on CAKI-1 renal it was 69.7%; in the assay with A498 renal it was 81.7%; with CCRF-CEM leukemia, 97.7%. The growth in the assay with MOLT-4 leukemia is 86%.

Regarding `C#C[C@]1(O)CC[C@H]2[C@@H]3CC=C4c5sc(NCc6ccccc6)nc5CC[C@]4(C)[C@H]3CC[C@@]21C`, the growth with HCT-15 colon is 8.8% (active); in the assay with HT29 colon, -7.33% (active); with SNB-75 CNS, 23.5%; in the assay with SNB-19 CNS it was 66.2%; with U251 CNS, 23.4%; in the assay on PC-3 prostate it was 15.3%. Further, the growth in the assay on SK-MEL-5 melanoma was 58.2%; with UACC-62 melanoma, 9.41% (active); in the assay with LOX IMVI melanoma, -5.72% (active); in the assay with SK-MEL-28 melanoma, 12.7%; in the assay with SK-MEL-2 melanoma it was -17.9% (active); in the assay with EKVX NSCLC, 55.4%. For the same molecule, the growth is 13.2% with UO-31 renal; 76.8% with TK-10 renal; 61.8% in the assay on ACHN renal; 50.6% in the assay with CAKI-1 renal; 8.6% (active) with A498 renal; 6.53% (active) with CCRF-CEM leukemia. In the assay on MOLT-4 leukemia, the growth is -11.7% (active).

`Cc1cc(=O)[nH]c(O)c1C#N`: the growth in the assay with HCT-15 colon is 103%; in the assay on HT29 colon, 110%; in the assay with SNB-75 CNS, 87%; with SNB-19 CNS, 101%; with U251 CNS it was 100%; with PC-3 prostate, 97.1%. Also, the growth in the assay with SK-MEL-5 melanoma was 102%; in the assay with UACC-62 melanoma, 91.7%; in the assay on LOX IMVI melanoma, 95.1%; with SK-MEL-28 melanoma, 108%; in the assay on SK-MEL-2 melanoma it was 116%; with EKVX NSCLC it was 94.3%. Besides, the growth in the assay on SN12C renal was 102%; in the assay on UO-31 renal, 84.3%; in the assay with TK-10 renal, 107%; with ACHN renal it was 99.5%; with CAKI-1 renal, 90.6%; in the assay with CCRF-CEM leukemia, 99.6%. In the assay with MOLT-4 leukemia, the growth was 100%.

For the molecule `Nc1ccc(Nc2ncnc3sc4c(c23)CCN(Cc2ccccc2)C4)cc1`, the growth in the assay with HCT-15 colon was 100%; in the assay with HT29 colon, 101%; in the assay on SNB-75 CNS it was 88.7%; with SNB-19 CNS it was 97.2%; with U251 CNS, 102%; in the assay with PC-3 prostate, 89.1%. Moreover, the growth was 96.6% in the assay with SK-MEL-5 melanoma; 87.8% with UACC-62 melanoma; 101% with LOX IMVI melanoma; 102% with SK-MEL-28 melanoma; 109% in the assay on SK-MEL-2 melanoma; 102% in the assay with EKVX NSCLC. Besides, the growth with UO-31 renal was 83.8%; in the assay on TK-10 renal it was 134%; in the assay on ACHN renal, 91.7%; with CAKI-1 renal it was 90.8%; with A498 renal it was 95.3%; in the assay on CCRF-CEM leukemia it was 95.1%. The growth with MOLT-4 leukemia is 87.8%.

As for `O=C1/C(=C/C=C/c2ccco2)SC(=S)N1Cc1ccccc1`, the growth with HCT-15 colon was 65%; in the assay on HT29 colon it was 110%; in the assay with SNB-75 CNS, 84.7%; with SNB-19 CNS it was 89.2%; in the assay with U251 CNS it was 92.3%; in the assay with PC-3 prostate it was 101%. Moreover, the growth is 98.8% in the assay with SK-MEL-5 melanoma; 82.1% with UACC-62 melanoma; 96.4% with LOX IMVI melanoma; 101% in the assay with SK-MEL-28 melanoma; 102% in the assay on SK-MEL-2 melanoma; 98% in the assay on EKVX NSCLC. The growth was 99.2% in the assay with SN12C renal; 83.9% in the assay with UO-31 renal; 124% in the assay on TK-10 renal; 104% in the assay with ACHN renal; 81% in the assay with CAKI-1 renal; 93.5% in the assay with CCRF-CEM leukemia. The growth in the assay with MOLT-4 leukemia is 96.4%.

Take `CCCCCC[n+]1ccc(SCC(=O)n2ccc3ccccc32)c2ccccc21`: the growth in the assay with HCT-15 colon was 94.3%; with HT29 colon it was 84%; in the assay on SNB-75 CNS it was 100%; in the assay with SNB-19 CNS it was 86.8%; with U251 CNS it was 94.4%; in the assay with PC-3 prostate, 83.7%. In addition, the growth in the assay with SK-MEL-5 melanoma is 88.7%; in the assay on UACC-62 melanoma it was 73.3%; with LOX IMVI melanoma, 91.5%; in the assay with SK-MEL-28 melanoma, 106%; in the assay with SK-MEL-2 melanoma it was 94.3%; in the assay with EKVX NSCLC, 83.8%. For the same molecule, the growth in the assay on SN12C renal was 88.8%; with UO-31 renal it was 68.6%; in the assay with TK-10 renal it was 108%; in the assay on ACHN renal it was 87.2%; in the assay on CAKI-1 renal, 78.4%; in the assay with MOLT-4 leukemia it was 79.4%.
